Measurements from PubChem BioAssay AID2669 (National Center for Advancing Translational Sciences (NCATS), 2010).
Records with an inconclusive call do not appear. A call without a number means that no potency is given here. Activity calls are given as the source filed them. Calls come from the whole dose curve; as a rule, active = well fitted inhibition curve with a large enough effect; inconclusive = small, poorly fitted or top-dose-only effect, or effect the other way; inactive = flat fitted curve, though single readings scatter.

experiment: qHTS Assay Multiplex Screening to Identify Dual Action Probes in a Cell Model of Huntington: Cytoprotection (Protease relase); settings: PC12 HttQ103 cells, Cytotox-Glo protease release, 40 h; series mostly up to 46.1 µM
Method in brief: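 Inducible PC12 line expressing HTT exon 1 (Q103)-GFP, induced with 100 nM tebufenozide (final) and treated with compounds. Cytoprotection read as released protease activity by Cytotox-Glo luminescence.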

SMILES | Potency
Fc1cccc(Cl)c1Cn1nnc2c(-n3ccnc3)ncnc21 | inactive
COc1cccc(C(=O)Nc2ccc(F)c(F)c2F)c1 | 7.08 µM (active)
Cc1cccc(OCc2nc(C)cc(=O)[nH]2)c1 | 10 µM (active)
N#CCCn1c(Cl)nc2ccccc21 | inactive
CC(=O)c1cccc(-c2csc3ncnc(Sc4nnnn4C)c23)c1 | 7.08 µM (active)
N#Cc1c(C(F)(F)F)cc(-c2cccc(Cl)c2)[nH]c1=O | 2.51 µM (active)
CS(=O)(=O)c1ccc([C@H](O)[C@H](CO)NC(=O)C(Cl)Cl)cc1 | inactive
Cn1nnnc1Sc1ncnc2scc(Br)c12 | 7.94 µM (active)
CN1C(=O)C2(c3ccccc31)C1CCCC=C1C(C#N)=C(N)C2(C#N)C#N (stereo not given) | inactive
O=C(NCN1C(=O)C2C3C=CC(C3)C2C1=O)Nc1ccccn1 (stereo not given) | inactive
